# Source: PubChem
# Most compounds without a hit are left out; they make up all but 2.4% or so of the library.
# HTR2A ag – agonists of mouse serotonin 5-HT2A receptor (HTR2A). P35363. CHO-K1 mHTR2A beta-arrestin complementation, luminescence; percent of 30 µM serotonin response. activation, % at 7.6 µM. 360,000 tested, 0.66% active;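 active = activation above a run cutoff, the mean activation of all tested compounds plus 3 SD, cut at about 14% in these data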;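 also: 0% = plate median of compound wells and 100% = 30 µM serotonin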
# Target sequence (P35363 whole entry, looked up): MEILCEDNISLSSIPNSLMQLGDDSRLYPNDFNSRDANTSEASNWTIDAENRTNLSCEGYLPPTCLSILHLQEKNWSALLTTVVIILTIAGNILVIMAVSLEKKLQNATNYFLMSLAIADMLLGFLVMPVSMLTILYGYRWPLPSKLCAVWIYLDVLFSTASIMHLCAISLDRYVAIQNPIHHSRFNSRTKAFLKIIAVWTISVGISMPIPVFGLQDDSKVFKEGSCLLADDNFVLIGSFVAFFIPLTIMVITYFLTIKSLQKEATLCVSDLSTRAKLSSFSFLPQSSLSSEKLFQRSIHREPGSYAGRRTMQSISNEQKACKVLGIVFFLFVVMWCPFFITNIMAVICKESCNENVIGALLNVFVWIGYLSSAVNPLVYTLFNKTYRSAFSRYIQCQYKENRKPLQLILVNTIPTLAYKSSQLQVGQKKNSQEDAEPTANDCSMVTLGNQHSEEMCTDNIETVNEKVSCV
# TLR4 MyD88 comp – blocks binding of human TLR4 to MyD88. inhibition, % at 8.4 µM. 200,000 tested, 0.18% active. AID 861. HeLa CL3-4 TLR4/MyD88 BLA complementation, FRET ratio; in the data active = inhibition above about 25%;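 also: 0% = vehicle and 100% = reference inhibitor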
# NOD2-RIPK2 inh – inhibitors of human NOD2-RIPK2 interaction; 360,000 tested, 0.38% active; O43353; AID 624267; inhibition, % at 4.98 µM; CHO BLA complementation NOD2-RIPK2, CCF4 ratio; in the data active = inhibition above about 21%;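 also: 0% = vehicle only and 100% = reference blocker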
# ABHD5-PLIN5 inh – inhibitors of human ABHD5-perilipin-5 interaction. Q00G26+Q8WTS1. Split G. princeps luciferase complementation, luminescence, 4 h. 360,000 tested, 0.78% active. inhibition, % at 4 µM;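 active = inhibition above the mean inhibition across every tested compound plus 3 SD, cut at about 22% in these data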;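 also: 0% = DMSO only wells and the 100% control is not disclosed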
# TLR9-MyD88 inh – TLR9-MyD88 interaction inhibition; Q9NR96+Q99836; CHO BLA complementation TLR9-MyD88, CCF4 FRET ratio; inhibition, % at 4.98 µM; 340,000 tested, 0.21% active; AID 504734;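 active = inhibition above the mean over all tested compounds plus 3 SD, cut at about 21% in these data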;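 also: 0% = DMSO only wells and 100% = clavulanate BLA inhibitor control wells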
# CRFR2-BP antag – antagonists of CRF-binding protein/CRF-R2 receptor complex; HEK293 CRF-R2/CRF-BP, CRF-induced calcium fluorescence; AID 588475; 350,000 tested, 0.59% active; inhibition, % at 11.8 µM;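 active = inhibition of the ligand-induced calcium signal above about 50% at the single tested concentration, limit read from the data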
# ABHD5-PLIN5 conf – ABHD5-PLIN5 interaction inhibition, confirmed | shares compounds with ABHD5-PLIN5 inh | biochemical ABHD5-PLIN5 interaction, luminescence | inhibition, % at 4 µM | 2,200 tested, 67% active; in the data active = inhibition above about 23%;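 also: 0% = DMSO vehicle wells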
# HNF4 counter – active in HNF4 split-luciferase counter-screen for ABHD5-PLIN5 inhibitors. 2,200 tested, 77% active. shares compounds with ABHD5-PLIN5 inh. HNF4 dimerization, luminescence, biochemical. inhibition, % at 4 µM;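 active = mean inhibition across replicate wells exceeding the computed hit threshold, cut at about 13% in these data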;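 also: light from luciferase halves that rejoin when HNF4 fusion proteins dimerize; 0% = DMSO only wells and the 100% control is not given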
# An asterisk follows results filed as active; nt = not tested or not shown.
SMILES,HTR2A ag,TLR4 MyD88 comp,NOD2-RIPK2 inh,ABHD5-PLIN5 inh,TLR9-MyD88 inh,CRFR2-BP antag,ABHD5-PLIN5 conf,HNF4 counter
CCOC(=O)c1c(-c2ccco2)csc1NC(=O)COC(=O)c1cnccn1,3,nt,2,25*,5,5,18,15*
CC1(C)Cc2c(c(-c3ccco3)nc3sc4c(NCCCO)ncnc4c23)CO1,2,nt,-6,33*,0,2,20,23*
CN(C)/C=C(\C=O)c1ncc(C(F)(F)F)cc1Cl,2,0,8,0,-2,1,nt,nt
CCCC[C@@H]1CC2=C(C(=O)OC(C)(C)O2)[C@@H](c2ccc(Cl)cc2)O1,-6,nt,-4,-4,nt,nt,nt,nt
CNC(=O)C[C@H]1C(=O)N(c2ccc(Br)cc2)C[C@@H]1C,4,nt,-10,-7,-4,-1,nt,nt
CSc1nc(O)c(C(c2ccc(O)cc2)c2c(O)nc(SC)[nH]c2=O)c(=O)[nH]1,2,nt,-3,50*,-7,5,83*,81*
CC(=O)Nc1ccc(OCCC[n+]2ccccc2)cc1,-3,-3,6,-2,3,7,nt,nt
CNC[C@H](Cc1ccccc1)NC[C@@H](Cc1cccc2ccccc12)NCCc1ccc(C)cc1,6,nt,19,39*,0,-26,5,14*
O=C(c1ccccc1)N1CCN(Cc2ccc3c(c2)OCO3)CC1,-8,nt,-5,-7,-2,-25,nt,nt
COc1ccc(OC(F)(F)F)cc1CC1(C)C(=O)Nc2ccc(S(=O)(=O)NC3CCCCC3)cc21 (stereo not drawn),6,nt,7,-8,nt,nt,nt,nt
CCc1nc2c(sc3nc4c(cc32)COC(C)(C)C4)c(=O)n1Cc1ccco1,0,-5,20,28*,-13,-1,21,36*
COc1cccc(-c2sc3ccccc3c2-c2ccc(OCCN3CCCCC3)cc2)c1,-12,nt,4,29*,3,-17,9,-6
COc1ccc(CCNC(=O)c2cc3cc(Cl)ccc3nc2N)cc1OC,14,nt,2,6,nt,nt,nt,nt
CC(C)(C)Nc1nc(Cl)nc(N(C#N)CN2C(=O)c3ccccc3S2(=O)=O)n1,-1,19,9,33*,1,24,30*,24*
COC(=O)c1ccc2c(=O)n(Cc3ccco3)c(SCC(=O)Nc3cc(C)on3)nc2c1,5,-9,1,-6,3,1,nt,nt
COc1ccc(NC(=O)C2(C)Cc3c(-c4cccc(C(N)=O)c4)ccnc3O2)cc1 (stereo not drawn),1,nt,3,2,nt,nt,nt,nt
COc1cccc2sc(N(CCCN(C)C)C(=O)COc3ccc(Cl)cc3)nc12,-4,-1,11,29*,5,-35,23*,8
O=C(NC1CC1)c1ccc(CSCc2ccc(Cl)cc2)o1,-6,nt,-6,-1,-4,2,nt,nt
O=C(Cn1cc(/C=C\[N+](=O)[O-])c2ccccc21)Nc1ccccc1,-6,nt,1,27*,7,-4,96*,83*
O=C(O)c1c(Cl)cccc1Nc1ccccc1,-1,nt,-5,1,nt,-2,nt,nt
CCOC(=O)C(NC(=O)c1ccccc1Cl)(Nc1sc2c(c1C(N)=O)CCC2)C(F)(F)F (stereo not drawn),3,10,2,24*,9,2,23*,27*
Cc1ccc2cc(/C=C/C(=O)c3ccco3)c(Cl)nc2c1,-2,nt,7,45*,nt,-26,96*,99*
CN(C)c1ccc(/C=C2/C[N+](C)(C)C/C(=C/c3ccc(N(C)C)cc3)C2=O)cc1,-4,nt,8,39*,-7,-83,50*,42*
Cc1cccc(-n2c(N)c(-c3nc4ccccc4n3C)c3nc4ccccc4nc32)c1,1,21,14,2,18,-103,nt,nt
CCOC(=O)c1cccc(S(=O)(=O)N(CCO)Cc2cc3cc(OC)ccc3[nH]c2=O)c1,-1,6,2,1,1,9,nt,nt
COc1ccc(NS(=O)(=O)c2ccc(N3CCOCC3)c(NC(=O)c3ccc(F)cc3)c2)cc1,4,1,5,3,1,-19,nt,nt
